# PubChem BioAssay (NCATS)
# “And” between values parts separate entries of the source, which are not always exact repeats. Identical values can stand only once. Results filed as inconclusive are left out. The source made the active and inactive calls. Unless noted, how the calls were made is not given here.
# Experiment: qHTS assay for cell viability of HEK293 cells (AID 743288; active means well fitted cell-killing curve with a large enough effect; further: nearly all actives have a fitted effect of over 50% in size; further: potency means the concentration at half of the fitted maximal effect; on max response: on the % scale 0 is the no-effect control and ±100 the full control effect)
# Conditions: ATP luminescence (CellTiter-Glo), 18 h; max response: stronger effect = lower value
# How it was run: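 Quantitative high-throughput screen: compounds were pinned onto parental HEK293 cells (2,000 per well) after a minimum 5 h settling at 37 C, incubated 18 h at 37 C, and intracellular ATP measured by luciferase luminescence.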
Compound,max response,Potency
Oc1ccc(Cl)cc1Cc1ccccc1,-10.2% (inactive) and -5.38% (inactive),–
C[C@H]1O[C@@H](O[C@H]2[C@@H](O)C[C@H](O[C@H]3[C@@H](O)C[C@H](O[C@H]4CC[C@@]5(C)[C@H](CC[C@@H]6[C@@H]5CC[C@]5(C)[C@@H](C7=CC(=O)OC7)CC[C@]65O)C4)O[C@@H]3C)O[C@@H]2C)C[C@H](O)[C@@H]1O,–,0.0562 µM (active)
Cc1cc(SCc2sc(-c3ccc(C(F)(F)F)c(F)c3)nc2C)ccc1OCC(=O)O,-13% (inactive),–
Clc1ccc(COC(Cn2ccnc2)c2ccc(Cl)cc2Cl)cc1 (stereo unspecified),-21% (inactive),–
c1ccc2c(c1)Nc1ccccc1S2,-11.4% (inactive) and -9% (inactive),–
O=c1oc2ccccc2c(O)c1C(CC(O)c1ccc(-c2ccc(Br)cc2)cc1)c1ccccc1 (stereo unspecified),-5.59% (inactive),–
CC(C)(C)CC(C)(C)c1ccc(O)cc1,-15.6% (inactive),–

# Experiment: qHTS assay for cell viability of the p53RE-bla HCT-116 cell line (AID 743292; active means well fitted cell-killing curve with a large enough effect; further: nearly all actives have a fitted effect of over 55% in size; further: potency means the concentration at half of the fitted maximal effect; on activity change, negative = cytotoxicity: on the % scale 0 is the no-effect control and ±100 the full control effect)
# Conditions: p53RE-bla HCT-116 viability, ATP luminescence, 16 h; series mostly up to 95 µM; activity change, negative = cytotoxicity: at the top concentration
# How it was run: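 In this qHTS counter-screen, metabolically competent p53RE-bla HCT-116 cells were counted via their ATP content. Compounds were applied for 16 h at 37 C and luciferase-coupled luminescence was measured.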
Compound,"activity change, negative = cytotoxicity",Potency
C=C(C)[C@H]1Cc2c(ccc3c2O[C@@H]2COc4cc(OC)c(OC)cc4[C@@H]2C3=O)O1,-1.97% (inactive),–
Oc1ccc(Cl)cc1Cc1ccccc1,–,inactive
Cc1cc(SCc2sc(-c3ccc(C(F)(F)F)c(F)c3)nc2C)ccc1OCC(=O)O,–,50.1 µM (active)
c1ccc2c(c1)Nc1ccccc1S2,–,inactive
O=c1oc2ccccc2c(O)c1C(CC(O)c1ccc(-c2ccc(Br)cc2)cc1)c1ccccc1 (stereo unspecified),–,31.6 µM (active)
CC(C)(C)CC(C)(C)c1ccc(O)cc1,0.691% (inactive),–

# Experiment: qHTS profiling for inhibitors of Plasmodium falciparum (3D7) proliferation (AID 743322);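 further: infected erythrocytes exposed to compound for 72 h before lysis; 100% = DMSO vehicle wells and 0% = 0.29 µM artemisinin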
# Conditions: P. falciparum 3D7 proliferation; at 28.7 µM (top of the series)
# How it was run: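 Parasite DNA was quantified by SYBR Green I fluorescence (ex 485, em 535 nm) after overnight lysis in saponin/Triton buffer at room temperature. Cultures at 0.3% parasitemia and 2.5% hematocrit were first exposed to compound for 72 h at 37 C; signals were normalised to artemisinin (0.29 uM) and vehicle wells.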
row,Compound,remaining parasite growth % (stronger effect = lower value)
1,C=C(C)[C@H]1Cc2c(ccc3c2O[C@@H]2COc4cc(OC)c(OC)cc4[C@@H]2C3=O)O1,82.1%
2,CCCCC/C=C\C/C=C\C/C=C\C/C=C\CCCC(=O)NC1CC1,6.79%
3,CC(O)(CS(=O)(=O)c1ccc(F)cc1)C(=O)Nc1ccc(C#N)c(C(F)(F)F)c1 (stereo unspecified),91.3%
4,Cc1sc2c(c1C)C(c1ccc(Cl)cc1)=N[C@@H](CC(=O)OC(C)(C)C)c1nnc(C)n1-2,4.84%
5,O=C(O)C(=O)c1cn(Cc2ccccc2)c2ccc(-c3ccc(OC(F)(F)F)cc3)cc12,110%
6,COC1(CS(=O)c2ccccc2)CCN(CCc2c[nH]c3ccc(F)cc23)CC1 (stereo unspecified),23.6%
7,Cc1cc(SCc2sc(-c3ccc(C(F)(F)F)c(F)c3)nc2C)ccc1OCC(=O)O,101%
8,COc1cc([C@@H]2c3cc4c(cc3[C@H](O)[C@H]3COC(=O)[C@H]23)OCO4)cc(OC)c1OC,68.4% and 104%
9,Oc1cc(Cl)ccc1Oc1ccc(Cl)cc1Cl,0.738%
10,CNC(=O)c1ccc(N2C(=S)N(c3ccc(C#N)c(C(F)(F)F)c3)C(=O)C23CCC3)cc1F,74.2%
11,C[C@@H]1[C@@H](C(=O)C[C@H]2O[C@@H]3O[C@]4(C)CC[C@@H]5[C@H](C)CC[C@@H]([C@H]2C)[C@@]35OO4)O[C@@H]2O[C@]3(C)CC[C@H]4[C@H](C)CC[C@@H]1[C@@]24OO3,-0.0732%
12,COc1ccc(C(=O)c2c(C)n(CCN3CCOCC3)c3ccccc23)cc1,111%
13,CS(=O)c1ccc(-c2nc(-c3ccc(F)cc3)c(-c3ccncc3)[nH]2)cc1 (stereo unspecified),64.7%
14,C[C@@H]1[C@@H](CC(C[C@H]2O[C@@H]3O[C@]4(C)CC[C@@H]5[C@H](C)CC[C@@H]([C@H]2C)[C@@]35OO4)C[S+](=O)([O-])c2ccc(COC(=O)N(C)C)cc2)O[C@@H]2O[C@]3(C)CC[C@H]4[C@H](C)CC[C@@H]1[C@@]24OO3 (stereo partly specified),-0.6%
15,CC1=C2C[C@@H]3[C@@H](CC=C4C[C@@H](O)CC[C@@]43C)[C@@H]2CC[C@]12O[C@H]1C[C@H](C)CN[C@H]1[C@H]2C,66.1%
16,CNC(=O)N1N=C(c2ccc(N)cc2)c2cc3c(cc2CC1C)OCO3 (stereo unspecified),46.2%
17,COC[C@H]1OC(=O)c2coc3c2[C@@]1(C)C1=C(C3=O)C2CCC(=O)[C@@]2(C)C[C@H]1OC(C)=O (stereo partly specified),74.1%
18,Cn1c(CCCC(=O)O)nc2cc(N(CCCl)CCCl)ccc21,92.7%
19,CN(C)CCN(C)CCc1ccc(Cl)c(Cl)c1,55.4%

# Experiment: qHTS profiling for inhibitors of Plasmodium falciparum (DD2) proliferation (AID 743323)
# Conditions: lower = more inhibition; at 28.7 µM (top of the series)
# How it was run: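 SYBR Green fluorescence (ex 485, em 535 nm) of lysed cultures gives parasite DNA content; wells normalized to artemisinin (0.29 uM) and DMSO controls. Infected red cells: 0.3% parasitemia, 2.5% hematocrit, 72 h, 37 C.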
row,Compound,"activity, percent of control"
1,C=C(C)[C@H]1Cc2c(ccc3c2O[C@@H]2COc4cc(OC)c(OC)cc4[C@@H]2C3=O)O1,97.6%
2,CCCCC/C=C\C/C=C\C/C=C\C/C=C\CCCC(=O)NC1CC1,5.26%
3,CC(O)(CS(=O)(=O)c1ccc(F)cc1)C(=O)Nc1ccc(C#N)c(C(F)(F)F)c1 (stereo unspecified),89.3%
4,Cc1sc2c(c1C)C(c1ccc(Cl)cc1)=N[C@@H](CC(=O)OC(C)(C)C)c1nnc(C)n1-2,14.6%
5,O=C(O)C(=O)c1cn(Cc2ccccc2)c2ccc(-c3ccc(OC(F)(F)F)cc3)cc12,90.7%
6,COC1(CS(=O)c2ccccc2)CCN(CCc2c[nH]c3ccc(F)cc23)CC1 (stereo unspecified),44.5%
7,Cc1cc(SCc2sc(-c3ccc(C(F)(F)F)c(F)c3)nc2C)ccc1OCC(=O)O,90.7%
8,COc1cc([C@@H]2c3cc4c(cc3[C@H](O)[C@H]3COC(=O)[C@H]23)OCO4)cc(OC)c1OC,62.7% and 121%
9,Oc1cc(Cl)ccc1Oc1ccc(Cl)cc1Cl,2.03%
10,CNC(=O)c1ccc(N2C(=S)N(c3ccc(C#N)c(C(F)(F)F)c3)C(=O)C23CCC3)cc1F,76.1%
11,C[C@@H]1[C@@H](C(=O)C[C@H]2O[C@@H]3O[C@]4(C)CC[C@@H]5[C@H](C)CC[C@@H]([C@H]2C)[C@@]35OO4)O[C@@H]2O[C@]3(C)CC[C@H]4[C@H](C)CC[C@@H]1[C@@]24OO3,-0.0237%
12,COc1ccc(C(=O)c2c(C)n(CCN3CCOCC3)c3ccccc23)cc1,102%
13,CS(=O)c1ccc(-c2nc(-c3ccc(F)cc3)c(-c3ccncc3)[nH]2)cc1 (stereo unspecified),56.4%
14,C[C@@H]1[C@@H](CC(C[C@H]2O[C@@H]3O[C@]4(C)CC[C@@H]5[C@H](C)CC[C@@H]([C@H]2C)[C@@]35OO4)C[S+](=O)([O-])c2ccc(COC(=O)N(C)C)cc2)O[C@@H]2O[C@]3(C)CC[C@H]4[C@H](C)CC[C@@H]1[C@@]24OO3 (stereo partly specified),-0.0428%
15,CC1=C2C[C@@H]3[C@@H](CC=C4C[C@@H](O)CC[C@@]43C)[C@@H]2CC[C@]12O[C@H]1C[C@H](C)CN[C@H]1[C@H]2C,39%
16,CNC(=O)N1N=C(c2ccc(N)cc2)c2cc3c(cc2CC1C)OCO3 (stereo unspecified),92.1%
17,COC[C@H]1OC(=O)c2coc3c2[C@@]1(C)C1=C(C3=O)C2CCC(=O)[C@@]2(C)C[C@H]1OC(C)=O (stereo partly specified),57.9%
18,Cn1c(CCCC(=O)O)nc2cc(N(CCCl)CCCl)ccc21,105%
19,CN(C)CCN(C)CCc1ccc(Cl)c(Cl)c1,25%
